Results on eight compounds are retold here after PubChem BioAssay (NCATS).

Inconclusive results are not listed. The source made the active and inactive calls. Unless noted, calls follow the shape of the dose curve; as a rule, active = well fitted curve in either direction with a large enough effect (not every such curve was filed as active); inconclusive = small, poorly fitted or top-dose-only effect, or another doubt; inactive = flat fitted curve, though single readings scatter.

For assay [1], the target named is Lysosomal acid glucosylceramidase (Homo sapiens) (UniProt P04062). Description: Glucocerebrosidase-p2 (AID 348; in the data active = potency below about 10 µM; also: potency is read from the fitted curve at half-maximal effect). Conditions: purified GBA, blue fluorogenic substrate, 40 min. The essentials:
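Normal human glucocerebrosidase (0.2 nM) with blue fluorogenic substrate (80 uM final) in citrate/phosphate pH 5.9 with 10mM sodium taurocholate, 0.01% tween-20; 40 min RT, NaOH/glycine stop; fluorescence Ex 365/Em 440; AC50 from a titration from 0.6 nM upwards.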

Assay [2] can be described thus: AP1 Signaling Pathway (AID 357). Also: % is scaled to controls: 0 for no effect and ±100 for the full control effect. Conditions: ME-180 AP-1-bla reporter, EGF-induced, beta-lactamase ratio, 5 h; at 7.69 µM (top of the series) unless noted. The method in brief: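 ME-180 cells with beta-lactamase reporter under AP-1 response element, stimulated with EC50 EGF; compounds tested in titration series, 5 h at 37 °C. CCF4 substrate added 2.5 h at room temperature; 460/530 nm emission ratio gave %activity and AC50.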

Assay [3] in a line: Stat Signaling Pathway (AID 446).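 Also: ME-180 cervical cancer cells given 40 pM IL-6 alongside compound; SIE-controlled beta-lactamase reporter measured as 460/530 nm FRET emission ratio; % is scaled to controls: 0 for no effect and ±100 for the full control effect.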 Conditions: ME-180 (cervical carcinoma) SIE beta-lactamase reporter, IL-6 stimulated, 5 h; at 7.69 µM (top of the series) unless noted. The essentials:
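Compound effects on IL-6-induced STAT reporter activity were measured in ME-180 cells. After overnight culture, cells were co-treated with 40 pM IL-6 for 5 hrs before beta-lactamase substrate loading at room temperature.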

Assay [4] deals with Glucocorticoid receptor (Homo sapiens) (UniProt P04150). Description: GR-EFC Redistribution (AID 451; calls by dose curve; also: potency is read from the fitted curve at half-maximal effect). The following applies: CHO-K1 GR-EFC translocation, beta-gal luminescence, 2 h. The essentials: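 Translocation of GR-ED fusion to nuclear EA restores b-gal, read by luminescence after 1 h room-temperature detection. Engineered CHO-K1 biosensor cells, 1,000/well, exposed 2 h at 37 C to titrations up to 46 uM final.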

Assay [5] concerns the target Mitogen-activated protein kinase 10 (Mus musculus) (UniProt Q61831). Description: JNK3 AlphaScreen Assay (AID 530).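 Also: kinase came from lysate of stimulated human HepG2 cells; signal reports phosphorylation of biotinylated GST-cJun 1-79 at Ser73 with 10 µM ATP; % is scaled to controls: 0 for no effect and ±100 for the full control effect.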 Conditions: JNK3 lysate, c-Jun phosphorylation; series mostly up to 57.1 µM. The method in brief: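 qHTS titrations with 15 min compound pre-incubation before adding ATP (10 uM final). Read-out: AlphaScreen of Ser73-phosphorylated biotin-GST-cJun using HepG2 lysate JNK3 activated by IL-1β and TNFα.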

Assay [6] concerns the target 3',5'-cyclic-AMP phosphodiesterase 4B (Homo sapiens) (UniProt Q07343). Description: qHTS Assay for Inhibitors of PDE-IV (AID 607; active = well fitted activation curve with a large enough effect in the main read-out, with a control signal flat, not every such curve was filed as active; also: % of control where 0% means no effect). Conditions: HEK293 ACTOne CNG channel cells, membrane potential fluorescence; series mostly up to 22.9 µM. The essentials:
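ACTOne HEK293 cells carry a modified cAMP-gated CNG channel and express endogenous PDE4; plated 1000 cells/well, compounds up to 22.9 uM final. Membrane-potential dye fluorescence (ex 535/em 590) was read; parental cells received 10 uM forskolin + 100 uM RO 20-1724.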

Assay [7] can be described thus: qHTS Assay for Lipid Storage Modulators (AID 1519; calls by dose curve). Conditions: Drosophila S3 cells, BODIPY lipid droplet/cell ratio, laser cytometry, cells loaded with oleic acid; for activity change, negative = inhibition: at 57.5 µM (top of the series). The method in brief: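 Cells seeded at 5,000 per well were treated with compounds over a concentration series and loaded with oleic acid (400 uM, as added). Lipid droplet fluorescence (488 nm excitation, 500-530 nm channel) was read by laser-scanning cytometry and normalized to 20 uM Triacsin C.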

A short description of assay [8]: Primary qHTS for small molecule stabilizers of the endoplasmic reticulum resident proteome: Secreted ER Calcium Modulated Protein (SERCaMP) assay (AID 1508630; active = well fitted curve in the direction sought with a large enough effect; an effect the other way counts as inactive or inconclusive; also: % is scaled to controls: 0 for no effect and ±100 for the full control effect). Conditions: SH-SY5Y GLuc-SERCaMP (Gaussia luciferase released on ER calcium loss) secretion, thapsigargin, luminescence; series mostly up to 38.4 µM. The essentials:
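The SH-SY5Y reporter protocol was run at 3 concentrations up to 38.3 uM (primary) or 11 concentrations (follow-up): 16 h compound, 100 nM thapsigargin for 4 h, then extracellular luciferase luminescence.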

For assay [9], the target named is Cytochrome P450 3A4 (Homo sapiens) (UniProt P08684). Description: qHTS Assay for Activators of Cytochrome P450 3A4 (AID 885; active = well fitted curve in the direction sought with a large enough effect; an effect the other way counts as inactive or inconclusive; also: nearly all actives have a fitted effect of over 65% in size). The following applies: recombinant CYP3A4, Luciferin-PPXE luminescence, 60 min; series mostly up to 57.1 µM. The essentials: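 CYP3A4 activity: Luciferin-PPXE O-dealkylation, 25uM substrate, 200mM KPO4, RT throughout. Read-out is luciferase luminescence; higher values reflect activation.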

Assay [10] deals with Cytochrome P450 2D6 (Homo sapiens) (UniProt P10635). As to the kind of experiment: qHTS Assay for Inhibitors and Substrates of Cytochrome P450 2D6 (AID 891; active = well fitted curve in the direction sought with a large enough effect; an effect the other way counts as inactive or inconclusive; also: potency is read from the fitted curve at half-maximal effect; nearly all actives have a fitted effect of over 60% in size). The following applies: recombinant CYP2D6, luciferin-ME EGE luminescence; series mostly up to 57.1 µM. The essentials:
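Luminescent read-out of luciferin formed by 5 nM human CYP2D6 demethylating 30 uM Luciferin-ME EGE (Km level) over 60 min at room temperature after NADPH regeneration addition. Data normalized to full inhibition by 1.43 uM quinidine.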

Setting [11] is: measured here: cell count channel max response.
[12] abbreviates: measured here: lipid channel max response.

Chain of Lysosomal acid glucosylceramidase (Homo sapiens) (P04062 whole entry, looked up): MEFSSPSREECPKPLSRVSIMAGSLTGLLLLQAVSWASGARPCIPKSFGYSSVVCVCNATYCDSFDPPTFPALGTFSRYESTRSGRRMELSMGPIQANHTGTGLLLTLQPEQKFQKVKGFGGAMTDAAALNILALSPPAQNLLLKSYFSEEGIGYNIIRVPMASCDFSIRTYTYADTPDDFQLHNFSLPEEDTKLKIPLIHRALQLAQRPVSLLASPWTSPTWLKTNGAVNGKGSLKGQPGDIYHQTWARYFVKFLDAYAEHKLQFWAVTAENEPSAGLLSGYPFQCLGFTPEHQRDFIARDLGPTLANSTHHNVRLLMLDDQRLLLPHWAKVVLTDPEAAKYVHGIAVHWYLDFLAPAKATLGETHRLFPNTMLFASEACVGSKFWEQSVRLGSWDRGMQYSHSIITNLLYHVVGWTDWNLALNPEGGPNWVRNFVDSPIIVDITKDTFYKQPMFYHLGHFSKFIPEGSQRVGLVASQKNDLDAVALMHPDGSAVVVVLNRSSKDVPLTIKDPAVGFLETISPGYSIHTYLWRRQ
Chain of 3',5'-cyclic-AMP phosphodiesterase 4B (Homo sapiens) (Q07343 whole entry, looked up): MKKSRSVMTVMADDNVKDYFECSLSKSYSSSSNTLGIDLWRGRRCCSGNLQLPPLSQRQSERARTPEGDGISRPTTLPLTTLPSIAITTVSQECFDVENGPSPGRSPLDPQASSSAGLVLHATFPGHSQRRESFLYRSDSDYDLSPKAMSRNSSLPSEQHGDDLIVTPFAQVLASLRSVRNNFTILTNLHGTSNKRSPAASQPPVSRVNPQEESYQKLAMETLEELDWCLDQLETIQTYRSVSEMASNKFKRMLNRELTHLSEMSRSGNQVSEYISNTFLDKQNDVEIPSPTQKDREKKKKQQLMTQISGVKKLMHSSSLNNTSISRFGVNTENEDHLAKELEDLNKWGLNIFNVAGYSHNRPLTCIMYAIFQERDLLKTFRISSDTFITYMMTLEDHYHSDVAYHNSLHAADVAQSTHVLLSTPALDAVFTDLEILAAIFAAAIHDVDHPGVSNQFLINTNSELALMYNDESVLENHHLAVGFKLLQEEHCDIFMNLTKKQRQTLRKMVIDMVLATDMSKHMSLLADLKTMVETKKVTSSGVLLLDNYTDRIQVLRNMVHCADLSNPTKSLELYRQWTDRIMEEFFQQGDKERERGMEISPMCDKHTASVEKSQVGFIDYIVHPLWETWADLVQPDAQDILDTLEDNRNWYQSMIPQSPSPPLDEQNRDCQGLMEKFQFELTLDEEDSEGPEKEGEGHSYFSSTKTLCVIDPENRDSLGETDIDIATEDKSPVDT
Chain of Glucocorticoid receptor (Homo sapiens) (P04150 whole entry, looked up, the tested form may be a part): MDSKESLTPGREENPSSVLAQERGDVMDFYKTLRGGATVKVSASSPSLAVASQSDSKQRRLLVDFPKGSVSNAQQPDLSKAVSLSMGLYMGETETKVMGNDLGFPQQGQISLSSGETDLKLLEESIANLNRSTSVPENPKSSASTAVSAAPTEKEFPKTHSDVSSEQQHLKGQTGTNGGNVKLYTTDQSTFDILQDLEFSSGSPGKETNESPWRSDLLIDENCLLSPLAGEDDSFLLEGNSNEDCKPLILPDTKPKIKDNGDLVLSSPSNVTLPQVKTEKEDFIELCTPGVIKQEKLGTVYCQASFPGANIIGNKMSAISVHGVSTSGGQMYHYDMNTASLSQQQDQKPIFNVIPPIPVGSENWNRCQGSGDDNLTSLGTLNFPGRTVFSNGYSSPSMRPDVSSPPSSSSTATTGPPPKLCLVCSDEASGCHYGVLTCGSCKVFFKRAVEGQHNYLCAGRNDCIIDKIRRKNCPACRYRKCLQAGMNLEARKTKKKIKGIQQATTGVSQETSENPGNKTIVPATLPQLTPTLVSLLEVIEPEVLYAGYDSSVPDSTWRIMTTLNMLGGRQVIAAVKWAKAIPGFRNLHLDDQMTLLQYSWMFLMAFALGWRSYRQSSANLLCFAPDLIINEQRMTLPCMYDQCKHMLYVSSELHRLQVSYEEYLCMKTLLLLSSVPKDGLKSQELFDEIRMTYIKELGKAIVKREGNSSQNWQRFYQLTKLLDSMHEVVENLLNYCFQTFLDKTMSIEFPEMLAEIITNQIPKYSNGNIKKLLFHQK
Chain of Cytochrome P450 3A4 (Homo sapiens) (P08684 whole entry, looked up): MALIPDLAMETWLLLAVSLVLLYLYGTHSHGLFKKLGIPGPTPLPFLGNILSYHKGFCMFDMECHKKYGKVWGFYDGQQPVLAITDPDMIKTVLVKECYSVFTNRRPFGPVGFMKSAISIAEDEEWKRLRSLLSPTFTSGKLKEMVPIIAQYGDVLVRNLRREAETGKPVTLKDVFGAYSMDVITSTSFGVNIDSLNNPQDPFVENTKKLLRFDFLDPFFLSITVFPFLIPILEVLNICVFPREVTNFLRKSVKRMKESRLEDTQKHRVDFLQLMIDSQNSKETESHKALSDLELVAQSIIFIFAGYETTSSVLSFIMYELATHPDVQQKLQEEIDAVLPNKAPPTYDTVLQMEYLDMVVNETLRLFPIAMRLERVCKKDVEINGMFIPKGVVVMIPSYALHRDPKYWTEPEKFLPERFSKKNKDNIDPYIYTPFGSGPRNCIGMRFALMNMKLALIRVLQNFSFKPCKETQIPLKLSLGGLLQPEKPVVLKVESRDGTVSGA
Chain of Cytochrome P450 2D6 (Homo sapiens) (P10635 whole entry, looked up): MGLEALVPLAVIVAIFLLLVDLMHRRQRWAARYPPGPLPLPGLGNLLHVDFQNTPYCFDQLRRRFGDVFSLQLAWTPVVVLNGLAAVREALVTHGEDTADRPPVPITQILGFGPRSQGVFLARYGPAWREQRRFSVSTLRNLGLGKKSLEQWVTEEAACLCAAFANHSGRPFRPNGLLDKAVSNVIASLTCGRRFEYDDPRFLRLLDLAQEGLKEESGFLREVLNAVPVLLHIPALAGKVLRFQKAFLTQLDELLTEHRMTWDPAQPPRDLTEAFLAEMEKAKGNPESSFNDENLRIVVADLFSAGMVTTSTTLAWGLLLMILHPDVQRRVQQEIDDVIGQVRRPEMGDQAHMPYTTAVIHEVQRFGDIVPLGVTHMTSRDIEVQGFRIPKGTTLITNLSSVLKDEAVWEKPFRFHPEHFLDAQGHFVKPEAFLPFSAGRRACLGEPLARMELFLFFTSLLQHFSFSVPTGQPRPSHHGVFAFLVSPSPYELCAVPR

As to `O=C(c1ccncc1)N1CCC2(CCCN(Cc3nccs3)C2)CC1`, the Potency in assay [1] is > 11.4 µM (inactive); in assay [4] it was > 46 µM (inactive). The activity change, negative = inhibition in [2] is -14.3% (inactive); in assay [7] it was 6% (inactive). Moreover, the activity, negative = inhibition in assay [3] was 7.31% (inactive). For the same compound, the Potency result in [5] and in assay [6] was “inactive” each time. Further, the max response was 2.79% in [7] (setting [11]) and 11.6% in assay [7] (setting [12]). In assay [8], the result was inactive.

For the compound `N#Cc1ccc(CN2CCCC3(CCN(C(=O)c4csnn4)CC3)C2)cc1`, the Potency in assay [1] was > 11.4 µM (inactive); in [4], > 46 µM (inactive). Moreover, the values for the activity change, negative = inhibition in assay [2] and in assay [7] were -6.06% (inactive) and -0.464% (inactive), respectively. The activity, negative = inhibition in assay [3] is 1.34% (inactive). The Potency result in assay [5] and in assay [6] was “inactive” each time. The max response in assay [7] (setting [11]) was -10.9%; in [7] (setting [12]), -8.04%. Also, in assay [8], the result was inactive.

`O=C(c1cnccn1)N1CCC[C@@]2(CCN(c3ccccn3)C2)C1`: the Potency is > 11.4 µM (inactive) in assay [1] and > 46 µM (inactive) in assay [4]. Further, the activity change, negative = inhibition in [2] is 7.84% (inactive); in assay [7], 3.99% (inactive). Also, the activity, negative = inhibition in assay [3] is 0.945% (inactive). In addition, the Potency result in assay [5], in [6] and in assay [9] was “inactive” throughout. Besides, the max response amounted to 24.1% in assay [7] (setting [11]) and 26.9% in [7] (setting [12]). The result in assay [8] was inactive.

Consider `O=C(c1cnccn1)N1CCC2(CCN(Cc3ccccc3)CC2)CC1`, for which the Potency is > 11.4 µM (inactive) in assay [1] and > 46 µM (inactive) in assay [4]. The activity change, negative = inhibition is 12.5% (inactive) in [2] and 2.37% (inactive) in assay [7]. In addition, the activity, negative = inhibition in assay [3] was -1.26% (inactive). For the same compound, the Potency entry in assay [5] and in assay [6] was “inactive” throughout. For the same compound, the max response was determined as 7.12% in assay [7] (setting [11]) and 14.3% in [7] (setting [12]). In addition, the result in assay [8] was inactive.

For `O=C(c1csnn1)N1CCC2(CCCN(Cc3ccccc3)C2)CC1`, the Potency in assay [1] was > 11.4 µM (inactive); in assay [4], > 46 µM (inactive); in assay [10] it was 1.26 µM (active). Besides, the results for the activity change, negative = inhibition in [2] and in [7] were 9.34% (inactive) and 3.37% (inactive), respectively. Further, the activity, negative = inhibition in assay [3] was -5.61% (inactive). Also, the Potency entry in [5] and in [6] was “inactive” each time. Also, the figures for the max response in assay [7] (setting [11]) and in assay [7] (setting [12]) were 10.8% and 18%, respectively. Also, the result in assay [8] was inactive.

As to `CC(C)CN1CC2(CCN(C(=O)c3csnn3)CC2)C1`, the Potency was > 11.4 µM (inactive) in [1] and > 46 µM (inactive) in assay [4]. For the same compound, the activity change, negative = inhibition in assay [2] is -4.73% (inactive); in assay [7], -0.802% (inactive). Moreover, the activity, negative = inhibition in assay [3] is 4.77% (inactive). For the same compound, the Potency result in assay [5] and in assay [6] was “inactive” in each case. The max response is -2.36% in [7] (setting [11]) and -0.0505% in assay [7] (setting [12]). Besides, the outcome in assay [8] was inactive.

As to `COc1ccccc1CN1CCC2(CC1)CCN(C(=O)c1csnn1)CC2`, the Potency in assay [1] was > 11.4 µM (inactive); in assay [4], > 46 µM (inactive). In addition, the activity change, negative = inhibition in [2] is 0.316% (inactive); in assay [7], 5.71% (inactive). Besides, the activity, negative = inhibition in assay [3] is -5.49% (inactive). Moreover, the Potency result in assay [5], in assay [6] and in assay [9] was “inactive” in each case. Also, the max response was 16.4% in [7] (setting [11]) and 24.4% in assay [7] (setting [12]). For the same compound, in assay [8], the result was inactive.

For `O=C(c1cnccn1)N1CCC2(CC1)CCN(c1ccncc1)CC2`, the Potency was > 11.4 µM (inactive) in [1] and > 46 µM (inactive) in assay [4]. The activity change, negative = inhibition in [2] was 15.7% (inactive); in assay [7], 2.66% (inactive). Further, the activity, negative = inhibition in assay [3] was 2.83% (inactive). Also, the Potency entry in assay [5] and in assay [6] was “inactive” throughout. Besides, the max response in [7] (setting [11]) stood at 3.08%; in [7] (setting [12]), 8.09%. Besides, the result in [8] was inactive.
